# About 410 targets per protein were measured; listed, in parts, are those with the strongest signals and a random draw of the rest.
# B1: Epa1to9 (Candida glabrata) (protein)
# chain: MGSSHHHHHHSSGLVPRGSHMTSSNDISLASKDPTTFPLGCSPDITTPKKGLSMELYSYDFRKKGSYPCWDAAYLDPNYPRTGYKSHRLLAKVDGVTGNINFYYHATKGCTPQLGHLPASYNYPKPLTMTNFTMLLYGYFRPKVTGFHTFTISADDLLFVNFGAGNAFDCCRRDSSADHFGNYQAYAIWGSKTAKDELTVHLDAGVYYPIRLFYNNRDYHGALSFTFKTESNENTVSDFSEYFFSLDDTEEGCPGLISYD
# What was measured:
# Assay in all cases: glycan array binding signal (z-score within array); higher = stronger binding
# Details in all cases: glycan notation: IUPAC condensed, linker removed
# [1] = target: Fuc(a1-2)Gal(b1-3)GlcNAc(b1-3)Gal(b1-4)Glc
# In short: (§1)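 The Consortium for Functional Glycomics database supplied 3228 glycan arrays, of which those lacking an available protein sequence were dropped. The binding signal, a within-array Z-score, was averaged across arrays of the same protein sequence and across linkers. Negative scores can be read as non-binding.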
# Fuc(a1-2)Gal(b1-4)Glc = target: Fuc(a1-2)Gal(b1-4)Glc
# In short: as §1
# [2] = target: Fuc(a1-2)Gal(b1-4)GlcNAc(b1-3)GalNAc
# In short: as §1
# [3] = target: Fuc(a1-2)Gal6S(b1-3)GlcNAc
# In short: as §1
# [4] = target: Fuc(a1-2)[Gal(a1-3)]Gal(b1-4)[Fuc(a1-3)]GlcNAc
# In short: as §1
# [5] = target: Fuc(a1-2)[GalNAc(a1-3)]Gal(b1-3)GalNAc(b1-3)Gal(a1-4)Gal(b1-4)Glc
# In short: as §1
# [6] = target: Fuc(a1-2)[GalNAc(a1-3)]Gal(b1-4)GlcNAc(b1-2)Man(a1-3)[Fuc(a1-2)[GalNAc(a1-3)]Gal(b1-4)GlcNAc(b1-2)Man(a1-6)]Man(b1-4)GlcNAc(b1-4)GlcNAc
# In short: as §1
# [7] = target: Fuc(a1-3)[Gal(b1-4)]GlcNAc(b1-3)GalNAc
# In short: as §1
# [8] = target: Gal(a1-3)Gal(b1-4)GlcNAc(b1-2)Man
# In short: as §1
# Gal(a1-4)GlcNAc = target: Gal(a1-4)GlcNAc
# In short: as §1
# Gal(b1-3)Gal(b1-4)GlcNAc = target: Gal(b1-3)Gal(b1-4)GlcNAc
# In short: as §1
# Gal(b1-3)GalNAc(b1-3)Gal = target: Gal(b1-3)GalNAc(b1-3)Gal
# In short: as §1
# [9] = target: Gal(b1-3)GalNAc(b1-4)Gal(b1-4)Glc
# In short: as §1
# [10] = target: Gal(b1-3)GalNAc(b1-4)[Neu5Ac(a2-3)]Gal(b1-4)Glc
# In short: as §1
# [11] = target: Gal(b1-3)[Neu5Ac(a2-6)]GalNAc
# In short: as §1
# [12] = target: Gal(b1-4)GlcNAc(b1-2)Man(a1-3)[Gal(b1-4)GlcNAc(b1-2)Man(a1-6)]Man(b1-4)GlcNAc(b1-4)GlcNAc
# In short: as §1
# [13] = target: Gal(b1-4)GlcNAc(b1-2)Man(a1-3)[Man(a1-6)]Man(b1-4)GlcNAc(b1-4)GlcNAc
# In short: as §1
# [14] = target: Gal(b1-4)GlcNAc(b1-2)[Gal(b1-4)GlcNAc(b1-6)]Man(a1-6)[Gal(b1-4)GlcNAc(b1-2)Man(a1-3)]Man(b1-4)GlcNAc(b1-4)[Fuc(a1-6)]GlcNAc
# In short: as §1
# [15] = target: Gal(b1-4)GlcNAc(b1-3)Gal(b1-3)GlcNAc
# In short: as §1
# [16] = target: Gal(b1-4)GlcNAc(b1-3)Gal(b1-4)GlcNAc
# In short: as §1
# [17] = target: Gal(b1-4)GlcNAc(b1-3)Gal(b1-4)GlcNAc(b1-3)Gal(b1-4)GlcNAc(b1-3)Gal(b1-4)GlcNAc(b1-3)Gal(b1-4)GlcNAc(b1-2)Man(a1-3)[Gal(b1-4)GlcNAc(b1-3)Gal(b1-4)GlcNAc(b1-3)Gal(b1-4)GlcNAc(b1-3)Gal(b1-4)GlcNAc(b1-3)Gal(b1-4)GlcNAc(b1-2)Man(a1-6)]Man(b1-4)GlcNAc(b1-4)GlcNAc
# In short: as §1
# [18] = target: Gal3S(b1-3)[Fuc(a1-4)]GlcNAc
# In short: as §1
# Gal3S(b1-4)Glc = target: Gal3S(b1-4)Glc
# In short: as §1
# Gal6S(b1-3)GlcNAc6S = target: Gal6S(b1-3)GlcNAc6S
# In short: as §1
binder,measurement,setting,value
B1,glycan array binding signal (z-score),[1],-0.354
same,glycan array binding signal (z-score),Fuc(a1-2)Gal(b1-4)Glc,-0.307
same,glycan array binding signal (z-score),[2],-0.34
same,glycan array binding signal (z-score),[3],0.035
same,glycan array binding signal (z-score),[4],-0.276
same,glycan array binding signal (z-score),[5],-0.349
same,glycan array binding signal (z-score),[6],-0.318
same,glycan array binding signal (z-score),[7],-0.293
same,glycan array binding signal (z-score),[8],0.008
same,glycan array binding signal (z-score),Gal(a1-4)GlcNAc,1.94
same,glycan array binding signal (z-score),Gal(b1-3)Gal(b1-4)GlcNAc,4.22
same,glycan array binding signal (z-score),Gal(b1-3)GalNAc(b1-3)Gal,3.67
same,glycan array binding signal (z-score),[9],4.67
same,glycan array binding signal (z-score),[10],2.83
same,glycan array binding signal (z-score),[11],4.47
same,glycan array binding signal (z-score),[12],1.17
same,glycan array binding signal (z-score),[13],-0.161
same,glycan array binding signal (z-score),[14],3.13
same,glycan array binding signal (z-score),[15],-0.107
same,glycan array binding signal (z-score),[16],-0.064
same,glycan array binding signal (z-score),[17],0.122
same,glycan array binding signal (z-score),[18],-0.345
same,glycan array binding signal (z-score),Gal3S(b1-4)Glc,-0.283
same,glycan array binding signal (z-score),Gal6S(b1-3)GlcNAc6S,4.86

# Reference: the supplement of paper PMC8728848
